Among all 1,300 compounds or so, about 930 (72%) were called active. The set was probably picked from earlier hits. The list is a sample of the results. Entries with a potency or affinity are not part of this list. Values without a mark were called inactive.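 How the source made its calls: active means fitted curve reaches 40% activation signal increase at or below the top valid tested concentration in every replicate test; inconclusive means replicate tests disagree in their calls; inactive means all replicate tests inactive, including effects opposite the expected signal rise.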

41 molecules from PubChem BioAssay AID652053 (Broad Institute, 2013) can be followed below.

The nature of this test: miR-122 inhibitors in Huh7 reporter cells, dose response, cell-based, Huh7 psiCHECK-miR122, Renilla luciferase, cherry-pick (AID 652053). Particulars: 48 h; series mostly up to 35 µM; activation (miR-122 inhibition): at the top concentration.
Turning to `COC(=O)c1ccc(Cl)c(NC(C)=O)c1`, the “activation (miR-122 inhibition)” value was -5.94%. The value for `COc1ccccc1CNC(=O)C[C@@H]1CC[C@@H]2[C@@H](COc3ccc(NC(C)=O)cc3C(=O)N2C)O1` was 4.88%; that for `Cc1ccc(NC(=O)[C@@H]2CCCN2S(=O)(=O)c2ccccc2F)cc1S(=O)(=O)N1CCOCC1` was 32.9%. The figure for `C[C@@H]1CN([C@H](C)CO)C(=O)Cc2cc(NC(=O)Nc3cccc4ccccc34)ccc2O[C@H]1CN(C)C(=O)NC1CCCCC1` is -9.06%; for `Cc1cccc(OCCCC(=O)Nc2ccc(Cl)c(S(=O)(=O)N3CCOCC3)c2)c1` it is 26.7%. The value for `COC(=O)c1cc(Br)ccc1NC(=O)Nc1ccccc1` was -7.49%. Regarding `COc1ccc2c(c1)C(C)=CC(C)(C)N2S(=O)(=O)c1ccc(Br)cc1`, the “activation (miR-122 inhibition)” value was 20.6%. The value for `C[C@H](CO)N1C[C@H](C)[C@H](CN(C)S(=O)(=O)c2ccc(Cl)cc2)Oc2ccc(N(C)C)cc2CC1=O` was -4.37%; that for `CC(C)NC(=O)N(C)C[C@@H]1Oc2ccc(N(C)C)cc2CC(=O)N([C@H](C)CO)C[C@@H]1C` was -7.22%; that for `C[C@H](CO)N1C[C@H](C)[C@H](CN(C)S(C)(=O)=O)Oc2ccc(N(C)C)cc2CC1=O` was 10.5%. The figure for `C[C@H](CO)N1C[C@H](C)[C@H](CN(C)CC2CC2)Oc2ccc(N(C)C)cc2CC1=O` is -3.7%; for `CCCOC(=O)c1[nH]c2c(c1C)C(=O)CC(c1cccs1)C2` (stereo unspecified) it is 27.8%. The figure for `Clc1ccc(CNc2nc(N3CCOCC3)nc(N3CCOCC3)n2)cc1` is -7.36%. Regarding `CC(C)N1C(=O)CC(Nc2ccc(N3CCOCC3)cc2)C1=O` (stereo unspecified), the “activation (miR-122 inhibition)” value was 14.4%.

With `CCn1c(SCC(=O)Nc2ccc(N3CCOCC3)cc2)nnc1-c1ccc(OC)cc1`, the “activation (miR-122 inhibition)” value is -11.1%. The value for `CC(C)C(=O)Nc1ccc2c(c1)C(=O)N(C)[C@H]1CC[C@@H](CC(=O)NCC3CC3)O[C@@H]1CO2` was 1.56% [at 30 µM]; that for `COc1ccccc1CNC(=O)C[C@H]1CC[C@H]2[C@H](COc3ccc(NC(=O)Nc4ccc(F)c(F)c4)cc3C(=O)N2C)O1` was -21.2%. The figure for `COc1ccccc1CNC(=O)C[C@@H]1CC[C@H]2[C@H](COc3ccc(NC(=O)Nc4ccc(F)c(F)c4)cc3C(=O)N2C)O1` is -26.4%; for `CCCNC(=O)C[C@@H]1CC[C@@H]2[C@H](COc3ccc(NC(=O)Nc4c(C)noc4C)cc3C(=O)N2C)O1` it is -2.46%. The figure for `COCC(=O)Nc1ccc2c(c1)C(=O)N(C)[C@H]1CC[C@@H](CC(=O)O)O[C@H]1CO2` is -2.08%; for `COc1ccccc1CNC(=O)C[C@@H]1CC[C@H]2[C@@H](COc3ccc(NC(=O)Nc4ccc(F)c(F)c4)cc3C(=O)N2C)O1` it is -26.3%; for `COCCNC(=O)C[C@@H]1CC[C@H]2[C@@H](COc3ccc(NC(C)=O)cc3C(=O)N2C)O1` it is 9.45%. As to `Cc1nc(Nc2nc(CSc3nc4ccccc4[nH]3)cc(=O)[nH]2)nc2ccccc12`, the “activation (miR-122 inhibition)” value was 19.8%.

As for `Cc1ccc2c(C)nc(Nc3nc(CSc4nc5ccccc5[nH]4)cc(=O)[nH]3)nc2c1`, the “activation (miR-122 inhibition)” value was 0.806%. The value for `Cc1ccc(-n2nnnc2SCC(=O)N2c3ccccc3NC(=O)C2(C)C)cc1` was -3.77%; that for `NC(=O)c1ccc(-n2nnnc2SCC(=O)c2ccc(O)c(O)c2)cc1` was 1.97%. Regarding `O=C(C[C@H]1CC[C@@H]2[C@H](COC[C@H](O)CN2C(=O)C2CCCC2)O1)NCc1ccncc1`, the “activation (miR-122 inhibition)” value was -9.04%. On to `N#Cc1cnn2c1nc(N1CCCCC1)c1ccccc12`, for which the “activation (miR-122 inhibition)” value is -9.38%. The figure for `CC(C)Cc1nnc(NC(=O)Cc2ccccc2[N+](=O)[O-])s1` is 13.4%. On to `CCCCn1c(SCC(=O)Nc2nnc(CC)s2)nc2c1c(=O)n(C)c(=O)n2C`, for which the “activation (miR-122 inhibition)” value was -3.31%. The value for `COc1ccccc1C(=O)Nc1ccc2c(c1)C(=O)N(C)[C@@H]1CC[C@H](CC(=O)NCc3ccc(Cl)c(Cl)c3)O[C@@H]1CO2` was -24.2%.

In the case of `COc1ccccc1C(=O)Nc1ccc2c(c1)C(=O)N(C)[C@@H]1CC[C@H](CC(=O)NCc3ccc(Cl)c(Cl)c3)O[C@H]1CO2`, the “activation (miR-122 inhibition)” value was -5.9%.

With `COc1ccccc1CNC(=O)C[C@@H]1CC[C@@H]2[C@@H](COc3ccc(NC(=O)Nc4ccc(F)c(F)c4)cc3C(=O)N2C)O1`, the “activation (miR-122 inhibition)” value was -28.1%. As to `COc1ccccc1C(=O)Nc1ccc2c(c1)C(=O)N(C)[C@@H]1CC[C@@H](CC(=O)NCc3ccc(Cl)c(Cl)c3)O[C@@H]1CO2`, the “activation (miR-122 inhibition)” value was -8.54%. The figure for `COc1ccccc1C(=O)Nc1ccc2c(c1)C(=O)N(C)[C@@H]1CC[C@@H](CC(=O)NCc3ccc(Cl)c(Cl)c3)O[C@H]1CO2` is -25%; for `COc1ccccc1CNC(=O)C[C@@H]1CC[C@@H]2[C@H](COc3ccc(NC(=O)Nc4ccc(F)c(F)c4)cc3C(=O)N2C)O1` it is -27.8%; for `O=C(c1ccccc1F)N1C[C@H]2[C@@H](c3ccccc31)[C@@H](CO)N2Cc1ccc2c(c1)OCO2` it is 6.54%. The figure for `CCOc1ccc(Cl)cc1S(=O)(=O)n1cnc2cc(C)c(C)cc21` is 29.3%; for `Cc1ccc(-n2nnc(-c3nccs3)n2)cc1` it is 16.2%; for `CCOc1ccc(CSC2=NCCN2)cc1Cl` it is 20.8%.

With `CCCNC(=O)C[C@@H]1CC[C@H]2[C@H](COc3ccc(NC(=O)Cc4cccs4)cc3C(=O)N2C)O1`, the “activation (miR-122 inhibition)” value is -2.59%.
